# Efflux pump mplx = antifungal efflux pump inhibition, Nile Red retention | AID 485275 | S. cerevisiae Candida pump triplex | inhibition, % at 10 µM | 330,000 compounds, 0.44% hits;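 active means plate passing quality check with inhibition over a set limit, or well fluorescence over plate mean plus 4 SD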;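 further: Nile Red retained in pooled yeast measured as flow cytometry median fluorescence; 0% = buffer negative control and 100% = Enniatin B positive control; higher means more Nile Red kept so more efflux inhibition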
# V-ATPase pH = regulators of yeast V-ATPase proton transport; 350,000 compounds, 0.37% hits; S. cerevisiae, pHLuorin cytosolic pH fluorescence; response, % at 10 µM; AID 504577; in the data active means response mostly above about 7.3%, no sharp cut-off; inactive means mostly below about 5.4%; further: actives read high
# AI-2 QS mod = modulators of Vibrio harveyi AI-2 quorum sensing system | activity change, % at 7.5 µM | AID 2094 | Vibrio harveyi JMH597 AI-2 luminescence/OD600 ratio, 9 h; stronger effect = lower value; strain lacks LuxN and CqsS sensors; 0 = neutral-control median | 300,000 compounds, 0.4% hits; in the data active means activity change below about -75%, passing the limit was not always enough;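 further: luminescence divided by OD600 gain over 9 h not by final OD600 alone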
# SUMO Mot1 rescue = inhibitors of SUMOylation pathway: yeast Mot1-301 growth rescue; growth rescue, % at 18.8 µM; 320,000 compounds, 1% hits; S. cerevisiae Mot1-301 growth rescue, ATP luminescence, 38.5C; percent above DMSO median, 100 means doubled;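 active means every valid replicate shows activation above 250% relative to neutral control wells; inactive means the rest, any valid replicate at or below 250%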;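 further: OY570 slx delta 5 strain wells were the positive control but not used for scaling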
# ATG4B inhibitor = ATG4B (human) cysteine protease inhibition; inhibition, % at 8.33 µM; ATG4B cleavage of LC3-PLA2, NBD-HPC fluorescence, 1 h; Q9Y4P1; 340,000 compounds, 0.51% hits; in the data active means inhibition above about 40%
# Target sequence (Q9Y4P1 whole entry, looked up): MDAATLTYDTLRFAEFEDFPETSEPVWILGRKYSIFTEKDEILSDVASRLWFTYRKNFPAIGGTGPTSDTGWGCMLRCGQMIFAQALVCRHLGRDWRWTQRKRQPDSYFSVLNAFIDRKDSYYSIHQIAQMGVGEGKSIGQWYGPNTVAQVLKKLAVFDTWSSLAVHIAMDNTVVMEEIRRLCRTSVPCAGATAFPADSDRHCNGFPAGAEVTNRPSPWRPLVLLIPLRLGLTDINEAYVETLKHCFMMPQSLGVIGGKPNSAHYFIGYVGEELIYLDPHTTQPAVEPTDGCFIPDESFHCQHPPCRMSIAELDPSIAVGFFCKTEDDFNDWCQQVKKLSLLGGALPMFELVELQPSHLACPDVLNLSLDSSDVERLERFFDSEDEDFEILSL
# Numbers without * were called inactive; i = inactive; . = no result given; ! = not active in a repeat. Compounds with a hit are over-represented: about 2.5% of the library has one in this group of screens.
SMILES,Efflux pump mplx,V-ATPase pH,AI-2 QS mod,SUMO Mot1 rescue,ATG4B inhibitor
O=C(CCC(=O)N1CCN(S(=O)(=O)c2ccc(Cl)cc2)CC1)Nc1cccc(Br)c1,-0.4,6.3,10.5,-26.5,-9.4
CC(NC(=O)c1ccc(C(=O)c2ccccc2)cc1)c1ccc(S(N)(=O)=O)cc1 (stereo not given),.,-3.1,.,.,-7.1
CCCCCC(=O)NCC(C)NC(=O)CCCCC (stereo not given),-0.1,0.1,8.9,486.1*,-7.3
COc1cc(C(=O)NCC(=O)Nc2c(C)cccc2C)ccc1OCc1ccccc1,0.1,-3.1,.,4.3,-2.5
Cc1ccc(NC(=S)c2ccccc2)cc1,0.4,-1.5,11.9,323.6*,-2.2
Cc1ccc(-c2cnc3cc(C)nn3c2)cc1,0.1,-0.8,-3.0,-7.9,-2.6
O=C(OCC(=O)N1CCCC1)c1c(Cl)ccc(Cl)c1Cl,0.0,-4.5,23.9,-7.5,5.0
CCN(CC)P(=O)(c1ccccc1)c1c(C)nc2ccccn12 (stereo not given),0.0,-2.5,20.4,276.0*,-3.1
O=S(=O)(Cc1ccccc1Cl)N1CCN(Cc2ccc3c(c2)OCO3)CC1,0.0,1.9,3.7,277.3*,-8.6
CN(Cc1cc([N+](=O)[O-])c2cccnc2c1O)C1CCCCC1,8.2*,.,-5.0,2.1,.
O=C(CN1C(=O)NC2(CCCC2)C1=O)Nc1cc(Cl)ccc1N1CCOCC1,0.0,-1.1,7.9,-18.2,-7.8
COC(=O)Nc1ccc(S(=O)(=O)N2CCC(C(=O)NC3CCCCC3)CC2)cc1,0.7,1.0,40.1,308.4*,-12.4
Clc1cccc(Nc2nc(-c3ccncc3)cs2)c1,-0.2,-0.8,15.9,274.9*,-13.8
O=C1c2ccccc2[C@@H]2C[C@H]3O[C@H]3CCN12,-0.1,4.8,.,.,4.8
CN(C)c1ccc(CN(C(=O)c2ccc(Cl)c([N+](=O)[O-])c2)C2CCS(=O)(=O)C2)cc1 (stereo not given),0.2,0.3,9.2,341.5*,-8.5
CN(C)S(=O)(=O)c1cccc(NC(=O)c2ccc3c(c2)OCCO3)c1,0.2,1.8,12.1,5.9,-6.0
CCC1Nc2ncnc(N3CCN(c4ccccn4)CC3)c2N(Cc2ccc(Cl)cc2)C1=O (stereo not given),-0.1,-4.2,22.3,-30.3,3.8
CC1(c2ccc(OC(F)F)cc2)NC(=O)N(CC(=O)Nc2ccc(OC(F)F)cc2)C1=O (stereo not given),0.1,0.1,-92.6*,-9.6,-9.8
O=C(Nc1ccccc1C(=O)OCC(=O)N1CCc2ccccc2C1)c1ccco1,0.0,-0.6,11.7,356.0*,4.0
Cc1ccc(-c2nc(-c3ccccn3)sc2CC(=O)O)cc1,0.0,7.2,22.8,327.9*,-11.9
COc1ccccc1/C=C/C(=O)Nc1ccc(S(=O)(=O)Nc2cc(C)nc(C)n2)cc1,0.0,-7.8,27.2,351.1*,-2.4
O=c1c2cc(Br)ccc2nc(-c2ccc(Cl)cc2)n1O,-0.4,-1.2,18.5,9.2,3.5
O=C(Nc1ccc(Cl)c(Cl)c1)O/N=C/c1ccncc1,0.3,1.5,-88.1*,517.4*,-5.1
Oc1cccc(/C=N/NC(=S)Nc2cccnc2)c1O,0.3,-0.2,-84.4*,-20.9,7.1
c1ccc(COc2ccc(OCCN3CCCCC3)cc2)cc1,0.1,-3.0,19.8,445.5*,-0.6
SMILES,Efflux pump mplx,V-ATPase pH,AI-2 QS mod,SUMO Mot1 rescue,ATG4B inhibitor
O=C(NNC(=O)c1cnccn1)c1ccc(Cl)c(Cl)c1,0.3,0.5,-287.9*,0.6,-6.5
CCOc1ccccc1OCCC(=O)Nc1ccc(F)c(Cl)c1,-0.1,-0.3,22.9,-3.2,20.1
COc1ccc2[nH]c(C(=O)N(Cc3ccccn3)Cc3ccccn3)cc2c1,0.1,36.9*,19.7,-4.2,-3.8
COc1ccc2c(c1)cc(C(=O)N[C@@H](CCSC)C(=O)N1CCC(C(=O)O)CC1)n2C,0.0,-0.8,13.5,3.1,2.5
Cn1c(=O)c2cc(S(=O)(=O)NCCC(=O)NCCc3ccc(Cl)cc3)ccc2n(C)c1=O,-0.1,22.4*,25.9,-18.9,-6.9
CC(C)(C)NC(=S)NCc1ccncc1,0.0,-2.0,13.3,-18.9,-3.0
CCC(c1nnc(SCC(=O)Nc2cc(S(C)(=O)=O)ccc2Cl)n1Cc1ccccc1)N(C)C (stereo not given),0.0,3.5,-6.0,11.3,1.9
Clc1ccc(OCCCCN2CCCCC2)cc1,0.1,-2.8,-5.9,36.9,5.2
O=C1N/C(=C\c2ccccc2)c2ccccc21,-0.1,-4.6,6.8,34.9,-12.8
O=C(Nc1cccc(-c2cccc(F)c2)c1)C1CCN(CC2CCOC2)CC1 (stereo not given),0.0,-7.7,19.8,270.3*,-3.3
O=C(NC1CCN(Cc2ccccc2)CC1)c1cn(-c2ccccc2)nc1-c1cccnc1,0.0,-0.6,19.9,7.5,-6.0
CN(C)c1ncnc2c1ncn2C1OC(CO)C(O)C1O (stereo not given),0.1,-3.3,21.4,277.2*,10.4
COc1ccc(-c2cc(C(=O)N3CC4(C)CC3CC(C)(C)C4)no2)cc1OC (stereo not given),0.1,-5.4,9.6,878.7*,5.4
O=c1c(Br)ccc(Br)cc1Br,.,62.1*,.,.,-1.7
Cn1c(=O)c2c([nH]c(=S)n2Cc2ccc(Cl)cc2)n(C)c1=O,0.0,-3.6,10.3,-4.8,-5.1
O=c1cc(-c2ccccc2)nc2nc(CCc3ccccc3)[nH]n12,0.2,15.6*,26.0,10.1,6.4
CCOC(=O)CN(C(=O)COC(=O)C1=NNC(=O)CC1)c1ccc(F)cc1,0.2,1.3,.,-11.8,1.4
O=C(NCCc1ccccc1)C1CCN(S(=O)(=O)N2CCCCC2)CC1,0.2,2.0,14.7,-14.0,-3.2
Nc1ccn([C@@H]2O[C@H](CO)[C@@H](O)[C@@H]2O)c(=O)n1,-0.1,5.8,8.3,59.3,-8.0
Cc1c(/C=N/NC(N)=O)c2ccccn2c1C(=O)c1ccc(F)cc1,-0.2,1.1,11.5,-3.1,-20.7
O=[N+]([O-])c1cc(CN2CCN(c3ccccc3)CC2)c(O)c2ncccc12,0.2,6.6*,55.0,-13.1,2.0
Cc1cc(NC(=O)C(Cl)c2ccccc2)no1 (stereo not given),0.1,-0.5,-86.0*,3.2,2.4
CCCN1CN=C(Nc2nc3ccccc3o2)NC1,-0.1,5.3,.,-7.5,-12.2
COc1ccc(Cc2[nH]n3c(=O)c(Cl)c(C)nc3c2-c2ccccc2)cc1,-0.1,0.2,4.8,-5.8,16.2
O=C(Cc1ccc(Cl)cc1)N/N=C/c1ccc(O)c(O)c1,.,2.6,.,.,.

# Screening data deposited in PubChem by several laboratories.
